Sampled rows, rich in hits. Any-hit rate of the full collection: about 2.3%.
Bim-Mcl-1: disrupts Bim peptide binding to human Mcl-1. hit rate 0.1% among 190,000. inhibition, % at 10 µM. Q07820. Bead-based flow cytometry, Bim peptide-Mcl-1 binding; in the data active means inhibition above about 40%;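 further: 0% = no compound tracer wells and 100% = peptide blocker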
Target sequence (Q07820 whole entry, looked up): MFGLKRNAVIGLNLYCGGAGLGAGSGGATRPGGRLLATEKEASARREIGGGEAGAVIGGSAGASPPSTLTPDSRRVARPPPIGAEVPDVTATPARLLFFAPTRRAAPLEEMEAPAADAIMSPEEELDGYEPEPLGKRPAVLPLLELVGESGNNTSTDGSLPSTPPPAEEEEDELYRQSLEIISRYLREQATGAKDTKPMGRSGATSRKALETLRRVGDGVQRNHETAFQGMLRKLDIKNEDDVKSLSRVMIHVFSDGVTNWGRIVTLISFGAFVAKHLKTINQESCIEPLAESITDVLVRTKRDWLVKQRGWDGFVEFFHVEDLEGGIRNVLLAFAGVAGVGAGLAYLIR
MCL1 BIM primary: MCL1-BIM-BH3 interaction inhibition (human). inhibition, % at 10.9 µM. Q07820. hit rate 0.68% among 320,000. GST-MCL1 / FITC-Bim-BH3 fluorescence polarization. AID 2057;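 active means inhibition above the mean inhibition of all tested compounds plus 3 SD, set per campaign, cut at about 40% in these data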;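 further: 0% = DMSO wells and 100% = unlabeled Bim-BH3 peptide control; higher means more loss of mP so more displacement of Bim peptide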
Mcl1-Bid inh: disrupts binding of human Mcl-1 to Bid peptide | Q07820 | hit rate 0.97% among 220,000 | TR-FRET Mcl-1/Bid-Dy647 peptide binding, 1536-well | inhibition, % at 21.7 µM;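 active means compounds that cut the binding signal by more than half at the single screening dose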;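 further: His-tagged Mcl-1 with europium anti-His antibody binding Bid BH3 peptide; 0% = Mcl-1 plus peptide wells and 100% = peptide-only wells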
BCLXL inh: Bcl-xL (human) inhibition | Q07817 | GST-Bcl-xL / FITC-Bim BH3 peptide fluorescence polarization | inhibition, % at 10.9 µM | hit rate 0.7% among 320,000 | AID 2129;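 active means inhibition above the mean of all tested compounds plus 3 SD, cutoff set per campaign, cut at about 30% in these data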;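 further: 0% = DMSO wells and 100% = unlabeled Bim-BH3 peptide competitor; inhibitors lower millipolarization by displacing the labeled peptide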
Target sequence (Q07817 whole entry, looked up): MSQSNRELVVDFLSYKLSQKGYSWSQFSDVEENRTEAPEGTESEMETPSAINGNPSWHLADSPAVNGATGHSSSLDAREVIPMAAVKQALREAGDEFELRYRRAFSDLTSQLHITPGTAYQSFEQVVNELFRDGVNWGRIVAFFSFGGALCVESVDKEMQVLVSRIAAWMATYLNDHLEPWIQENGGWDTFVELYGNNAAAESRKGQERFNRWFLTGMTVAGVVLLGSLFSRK
Mcl1 Noxa PPI: Mcl-1/Noxa interaction inhibition; Q07820; TR-FRET Mcl-1/Noxa peptide binding, 2 h; inhibition, % at 21.7 µM; hit rate 1.5% among 220,000; AID 1022;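 active means compounds that cut the protein-peptide binding signal by more than 50% relative to plate controls in a single-dose test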;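 further: His-tagged Mcl-1 with rhodamine Noxa BH3 peptide and terbium anti-His antibody; 0% = Mcl-1 plus Noxa peptide wells and 100% = peptide-only wells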
GLD-1 TGE inh: GLD-1-TGE RNA interaction inhibition (C. elegans); hit rate 0.44% among 320,000; inhibition, % at 5.96 µM; Q17339; purified GLD-1 + fluorescein TGE RNA, fluorescence polarization;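 active means percent inhibition above a per-plate cutoff, the plate mean of test compounds plus 3 SD, cut at about 30% in these data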;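 further: 0% = DMSO wells with GLD-1 and probe and 100% = wells lacking GLD-1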
BCLXL inh confirm: counter-screen for MCL1 inhibitors: confirmation of human Bcl-xL inhibitors. shares compounds with MCL1 BIM primary. GST-Bcl-xL / FITC-Bim BH3 peptide FP binding. inhibition, % at 10.9 µM. hit rate 54% among 1,700. AID 2166;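 active means inhibition above a cutoff equal to the mean inhibition of all tested compounds plus 3 SD, cut at about 30% in these data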;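 further: 0% = DMSO wells and 100% = unlabeled Bim BH3 control peptide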
MCL1 inh confirm: MCL1-BIM-BH3 interaction inhibition, confirmation | shares compounds with MCL1 BIM primary | GST-MCL1 / FITC-Bim-BH3 fluorescence polarization | inhibition, % at 10.9 µM | hit rate 61% among 1,700 | AID 2168;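 active means inhibition above the average of all tested compounds plus 3 SD, cut at about 40% in these data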;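 further: 0% = DMSO wells and 100% = unlabeled Bim-BH3 control peptide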
* hit, by the source's call; · = no result shown; + = active, no number.

SMILES	Bim-Mcl-1	MCL1 BIM primary	Mcl1-Bid inh	BCLXL inh	Mcl1 Noxa PPI	GLD-1 TGE inh	BCLXL inh confirm	MCL1 inh confirm
COc1ccccc1-n1c(C)c2c(OC)cccc(=O)c2c1C	0	40*	-39	39*	23	30	21	24
O=C(CCC(=O)OCC(F)(F)C(F)F)Nc1ccccc1F	-4	-6	-25	4	9	8	·	·
CN(C)C1(CN=Cc2cc(Cl)cc([N+](=O)[O-])c2O)CCCCC1	·	60*	·	8	·	5	-3	2
O=C(/C=C/c1ccc(NC(=O)c2ccccc2-c2ccccc2C(=O)O)cc1)c1ccccc1	·	-7	·	4	·	-25	·	·
Nc1ccc(-c2nc3nc(N)nc(N)c3nc2-c2ccc(N)cc2)cc1	·	9	-38	13	28	15	·	·
COc1cc(C(=O)Nc2nc3ccc4nc(C)sc4c3s2)cc(OC)c1OC	-3	-3	4	-1	12	-1	·	·
COC(=O)CCCC1=CC2=CC(=O)C(C)(OC(=O)C3CCCC3)C(=O)C2=CO1 (stereo not given)	·	63*	-62	45*	42	48*	41*	63*
COc1ccccc1N1CCN(C(=O)C(CC(C)C)NC(=O)C2CCCCC2)CC1 (stereo not given)	·	3	·	5	·	-5	·	·
O=C(O)c1cc(O)c2c(c1)C(=O)c1cc(O)cc(O)c1C2=O	1	41*	7	23	62*	6	21	34
O=C1NC(=O)c2cc(Br)cc3cccc1c23	0	8	-21	7	22	-3	·	·
COc1ccc(C2CC(=O)C(C=NCCCO)=C(O)C2)cc1 (stereo not given)	·	80*	·	64*	·	22	61*	85*
CC(C)N(C(=O)Nc1ccc2nsnc2c1)C(C)C	1	66*	-58	52*	1	28	28	24
CC(=O)Nc1ccc(Nc2cc(C(C)C)nc3c(-c4ccccc4)c(C)nn23)cc1	·	3	-1	7	9	6	·	·
Cc1nccn1CC(=O)N/N=C/c1cccs1	·	2	-21	3	-6	-4	·	·
C/C(=C\c1ccccc1)C(=O)NCc1ccco1	2	2	-33	4	9	-2	·	·
O=C1CCCC2=C1C(c1ccco1)Nc1ccc3ccccc3c12 (stereo not given)	1	67*	60*	25	99*	9	28	78*
CC(=O)c1cccc(OCc2cc(C(=O)N3C[C@@H](C)O[C@@H](C)C3)no2)c1	·	-4	·	3	·	6	·	·
COc1ccccc1C(=O)Nc1ccc(S(=O)(=O)Nc2cc(C)nc(C)n2)cc1	-3	1	-6	5	10	3	·	·
Cc1ccc(-c2nc(N3CCOCC3)sc2C(=O)N2CCOCC2)cc1	-3	1	-16	0	0	-3	·	·
COC(=O)CCC(=O)OC1(C)C(=O)C2=COC(c3ccc(OC)cc3)=CC2=C(Br)C1=O (stereo not given)	·	56*	-41	33*	50*	16	32*	57*
COc1ccc2oc(C(=O)N3CCN(S(=O)(=O)c4cccc([N+](=O)[O-])c4)CC3)c(C)c2c1	·	46*	·	0	·	7	6	8
Cc1ccc(C(=O)Nc2ccc(N3CCCCC3)cc2)cc1	·	·	·	·	·	0	·	·
CCOC(=O)c1cc(-c2ccc(/C=C3/C(=O)NC(=O)C(C#N)=C3C)o2)ccc1Cl	2	121*	93*	85*	102*	42*	105*	150*
C#CCN1C(=O)S/C(=C\c2ccc(N3CCOCC3)cc2C)C1=O	0	70*	-6	-9	-5	-47	121*	153*
CC(C)C[C@H]1C(=O)N2CCC[C@H]2[C@]2(O)O[C@](NC(=O)[C@@H]3C=C4c5cccc6[nH]c(Br)c(c56)CC4N(C)C3)(C(C)C)C(=O)N12 (stereo not given in full)	0	111*	6	87*	18	95*	24	28
SMILES	Bim-Mcl-1	MCL1 BIM primary	Mcl1-Bid inh	BCLXL inh	Mcl1 Noxa PPI	GLD-1 TGE inh	BCLXL inh confirm	MCL1 inh confirm
Cc1cc(NC(=O)Cc2cccs2)no1	1	62*	32	10	102*	-12	19	69*
COc1cc(OC)c(OC)cc1/C=C1/Cc2ccccc2C1=O	·	111*	·	18	·	-75	85*	103*
Nc1cc(Nc2ccc(Br)cc2)nc(N)n1	·	50*	-12	53*	14	18	44*	46*
Cn1cc(/C=N/NC(=O)c2cccc([N+](=O)[O-])c2)c2ccccc21	-2	1	22	-2	22	4	·	·
CCOC(=O)c1ccc(NC(=O)COc2ccccc2CNC2CCCC2)cc1	1	-2	-30	4	14	3	·	·
CCOC(=O)CC(=O)CSc1nc(CC)c(C)cc1C#N	·	-3	-13	-6	18	-4	·	·
Cc1ccc(C)c(-n2c(-c3ccc(Br)cc3)csc2=NC(=O)c2ccccc2F)c1	·	-1	-11	2	-80	-3	·	·
N#C/C(=C\c1cccs1)C(=O)Nc1ccccn1	·	57*	-10	55*	18	30	49*	71*
O=C(Cc1ccccc1)NCC(=O)N/N=C/c1cccnc1	·	4	-26	3	27	-1	·	·
Nc1nc(SCc2cccc([N+](=O)[O-])c2)n[nH]1	·	10	·	3	·	-1	·	·
CN=c1scc(-c2cccs2)n1/N=C/c1ccc(O)c(O)c1O	3	53*	-50	22	108*	8	68*	56*
CC(C)(C)c1cc[n+](-c2[nH]c(=O)sc2/C=N/N=C(\[O-])c2cccnc2)cc1	·	-1	·	2	·	2	·	·
CN1CCN(CCP(=O)(c2ccccc2)c2ccccc2)CC1	-2	-2	-15	-2	-126	-2	·	·
Cc1ccc(S(=O)(=O)c2cc3c(=O)n4ccccc4nc3n(Cc3ccco3)c2=N)cc1	1	58*	26	38*	72*	10	25	20
O=c1[nH]c2ccccc2nc1/C=C(\O)c1cccs1	1	100*	-6	81*	-11	-162	88*	91*
CCOC(=O)C1Nc2ccc(Br)cc2C2C=CCC12 (stereo not given)	·	44*	·	25	·	9	9	9
NC1=NC[C@H](c2ccccc2)N1CCc1cccc(F)c1	·	8	-25	6	4	1	·	·
O=C(C1=C(O)C(=O)N(c2nc3ccc(Cl)cc3s2)C1c1ccco1)c1ccco1 (stereo not given)	·	57*	·	19	·	1	26	48*
